Bioassay records deposited in PubChem BioAssay by National Center for Advancing Translational Sciences (NCATS).
This excerpt belongs to a sample that is enriched for hits.
NTMT1 inh: NTMT1 methyltransferase inhibition. 2.5% of 59,000 active. Q9BV86. Potency, µM (top dose mostly 114 µM), for the others: at the highest dose activity change, negative = inhibition, most hits filed as inhibitors. NTMT1 MTase-Glo SAH luminescence, purified enzyme;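 also: plate controls were DMSO vehicle for no effect and no enzyme for full effect; nearly all actives have a fitted effect of over 65% in size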
Target sequence (Q9BV86 whole entry, looked up): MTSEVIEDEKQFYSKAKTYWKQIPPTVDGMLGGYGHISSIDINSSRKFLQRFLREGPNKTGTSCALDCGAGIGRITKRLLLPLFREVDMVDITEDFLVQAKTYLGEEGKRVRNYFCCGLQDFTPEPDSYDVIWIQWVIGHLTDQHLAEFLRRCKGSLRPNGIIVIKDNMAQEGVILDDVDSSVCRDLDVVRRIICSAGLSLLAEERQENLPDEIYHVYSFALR
HTT prom inh: inhibits huntingtin promoter activity; Potency, µM (top dose mostly 57.5 µM), for inactives: at the highest dose activity change, negative = inhibition, usual class: inhibitors; AID 1508623; HEK293 HTT promoter firefly luciferase reporter, 24 h; 0.93% of 48,000 active; also: nearly all actives have a fitted effect of over 50% in size
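Firefly luciferase readout (Dual-Glo, 10 min RT) after 24 h, 37 °C compound exposure (final up to 57.5 uM) of HEK293 reporter cells cultured 24 h beforehand; PTC124 at 50 uM final as control inhibitor; activity scaled vehicle 0%, zero RLU -100%.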
HTT-AS act: HTT-AS promoter activation; HEK293 HTT-AS promoter firefly luciferase reporter, 24 h; response scale: percent change from vehicle, -100% = no light; Potency, µM (titrated, usually from 57.5 µM), for inactives: at the highest dose activity change, positive = activation, actives largely listed as activators; 0.24% of 48,000 active; also: nearly all actives have a fitted effect of over 55% in size
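HEK293 cells carrying firefly luciferase reporters were seeded at 2,500 per well in Opti-MEM and cultured for 24 h. They were then treated with compounds at up to 57.5 uM final for 24 h at 37 degrees C before Dual-Glo luminescence readout.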
The depositor's hits bear a star; ? = inconclusive; . = no result shown; ! = repeats disagree; [ ] = remark or other dose. Calls follow the shape of the dose curve; as a rule, active = well fitted curve in the direction sought with a large enough effect; inconclusive = small, poorly fitted or top-dose-only effect, or another doubt; inactive = no such curve, though single readings can be large; an effect the other way counts as inactive or inconclusive. Potency is read from the fitted curve at half-maximal effect.

SMILES	NTMT1 inh	HTT prom inh	HTT-AS act
Cc1cccc(N2CCN(C(=O)C3CCN(S(=O)(=O)c4ccc5c(c4)oc(=O)n5C)CC3)CC2)c1C	11.6%	?	-42.6%
Cc1cc(C)cc(Nc2nc3ccccc3n3cnnc23)c1	5.6%	-6.6%	-4.8%
COc1ccccc1NC(=O)c1ccc2c(Cl)c3c(nc2c1)CCCC3	-0.2%	2.6%	5.3%
Cc1noc(C)c1-c1ccc2ncnc(NCC3CCN(C)CC3)c2c1	-12.8%	.	.
CCCCC/C(C=O)=C\c1ccccc1	-4.5%[57.5 µM]	2.7%	2.7%
Cc1ccc2nc3sc(C(=O)N4CCCCC4)cc3cc2c1	0.3%[57.5 µM]	.	.
COc1cccc(NC(=O)CC(=O)Nc2ccc3nc4n(c(=O)c3c2)CCCCC4)c1	-0.1%	-8.9%	-3.1%
COC(=O)C1=C(C)NC(c2ncc(F)cc2F)=N[C@@H]1c1ccc(F)cc1Cl	19.2%	.	.
CC1OC2OC(=O)C3(C)CC4C5(CO5)C5=CC(=O)OC(C)(C)C5=CC(=O)C4(C)C(C1=O)C23 (stereo not given)	1.8%[29.8 µM]	.	.
CC(C)(C)c1cc(CN2CCN(CC(O)c3ccc(Cl)cc3)CC2)cc(C(C)(C)C)c1O (stereo not given)	-0.6%[57.5 µM]	.	.
CC(C)(C)Oc1ccc(OCC2Cc3ccccc3CN2C(=O)c2cccc3ccccc23)cc1 (stereo not given)	-1.6%[57.5 µM]	.	.
O=C(CSc1nnc(-c2ccc([N+](=O)[O-])cc2)o1)Nc1ccccc1	7.6%	66.7%	1.78µM*
CN(C)CCN(C)C(=O)c1ccc(NC(=O)Nc2ccc(-c3nc(N4CCOCC4)c4ccn(CC(F)(F)F)c4n3)cc2)cc1	22.4µM*!	?	-46.8%
CCCC(=O)c1cc(O)c(O)cc1O	39.8µM*	?	-35.7%[116 µM]
Cc1ccc(N2C(=O)CSC23C(=O)N(CC(=O)NCc2ccccc2)c2ccccc23)cc1 (stereo not given)	11.8%	-25.4%	-22.5%
COc1ccccc1N1CCN(C(=O)c2nc(SC)ncc2Cl)CC1	-18.1%	?	-17.6%
CCN(CC)CCCC[C@H](NC(=O)[C@H](CC(C)C)NC(=O)[C@H](C)NC(=O)[C@H](Cc1ccccc1)NC(=O)c1ccc(C(C)(C)C)cc1)C(=O)N[C@@H](CO)C(=O)OC	7.7%	.	.
O=C(Nc1ccc(S(=O)(=O)Nc2nccs2)cc1)C1CCC2(CC1)CC2	5.2%	.	.
CC(C)=CC[C@@H](O)C1=CC(=O)c2c(O)ccc(O)c2C1=O	50.1µM*!	?	-67.5%
COc1ccc(-c2cc(C(=O)N3CCN(c4ccccc4OC)CC3)c3cc(C(C)C)ccc3n2)cc1	6.6%	?	-22.6%
Cc1ccc(-n2ncc3c(NCCc4ccccc4)ncnc32)cc1Cl	-27.0%	18.3%	4.0%
CC(=O)Nc1sc2c(c1-c1ccc3c(c1)OCO3)CCNC2	5.1%[57.5 µM]	.	.
CNC12CC3C[C@@](C)(C1)C[C@](C)(C3)C2	-6.3%[57.5 µM]	.	.
COc1ccc(C)cc1NC(=O)c1ccc2c(=O)n3c(nc2c1)CCCCC3	79.4µM*	-15.2%	-14.1%
COC(=O)c1ccc2c(c1)[nH]c1ncnc(NCCCN3CCCCC3)c12	0.0%[57.5 µM]	.	.
SMILES	NTMT1 inh	HTT prom inh	HTT-AS act
CCCCNc1nc(N)c2[nH]c(=O)n(Cc3ccc(OCCN(C)C)nc3)c2n1	3.2%[57.5 µM]	.	.
CN[C@H]1CC[C@@H](c2ccc(Cl)c(Cl)c2)c2ccccc21	28.2µM*!	?	-38.2%
O=[N+]([O-])c1cccc(CNc2ccc(S(=O)(=O)Nc3nccs3)cc2)c1O	24.2%	.	.
O=C(C1CCC(CNS(=O)(=O)c2cccs2)CC1)N1CCN(c2ccc(Cl)cc2)CC1 (stereo not given)	9.7%	3.98µM*	-75.5%
CC[C@@H](O)C[C@@H]1C(C)=C[C@@H]2CCCC[C@@H]2[C@@]1(C)C(=O)O	0.8%[57.5 µM]	.	.
O=C(c1cc2sccc2n1Cc1ccccc1)N(CCc1ccc(O)c(O)c1)Cc1ccccc1	-1.9%[57.5 µM]	.	.
Cc1ccc(CNC(=O)C(=O)NCC(c2cccnc2)N2CCN(c3ccccc3F)CC2)cc1 (stereo not given)	5.1%	14.1µM*	-48.2%
Cc1cc(N[S+](=O)([O-])c2ccc(NC(=O)Cc3ccc4c(c3)OCCO4)cc2)no1	7.8%	.	.
Cc1cc(C)cc(C(=O)Nc2cc(C(F)(F)F)ccc2N2CCN(c3ccccc3)CC2)c1	-0.1%	-1.2%	-1.6%
C[C@]1(CO)CCC[C@]2(C)C3=C(CCC12)COC3 (stereo not given in full)	-14.3%[57.5 µM]	.	.
COc1cc2c(Oc3ccc4[nH]c(C)cc4c3F)ncnc2cc1OCCCN1CCCC1	44.7µM*!	?	-24.5%
CCCCNS(=O)(=O)c1ccc2nc(NC(=O)c3cccnc3)sc2c1	0.5%	-23.2%	-24.0%
CCOC(=O)C1=C(CN2CCN(c3ccc(OC)cc3)CC2)NC(=O)NC1c1ccc(OC)cc1 (stereo not given)	?	?	-24.5%
COC(=O)C1=CO[C@@H](O[C@@H]2O[C@H](CO[C@@H]3O[C@H](CO)[C@@H](O)[C@H](O)[C@H]3O)[C@@H](O)[C@H](O)[C@H]2O)[C@@H]2C(CO)=CC[C@H]12	-4.0%[29.8 µM]	.	.
CCOC(=O)c1[nH]c2c(c1C)C(=S)CC(c1ccco1)C2 (stereo not given)	39.8µM*	.	.
Cc1cccc(N(C)C(CNS(=O)(=O)c2ccccc2)c2ccccc2)c1 (stereo not given)	-1.8%	?	-30.5%
Cc1ccc(NC(=O)c2oc3c(c2C)-c2[nH]ncc2CC3)c(Cl)c1	?	74.1%	2.24µM*
COc1ccc(C2COc3cc(O)ccc3C2)c(O)c1 (stereo not given)	8.7%[57.5 µM]	.	.
C[C@@H]1O[C@@H](O[C@H]2[C@H](OC(=O)[C@]34CCC(C)(C)C[C@H]3C3=CCC5[C@@]6(C)CC[C@H](O[C@@H]7O[C@H](CO[C@@H]8OC[C@H](O)[C@H](O)[C@H]8O)[C@@H](O)[C@H](O)[C@H]7O)C(C)(C)C6CC[C@@]5(C)[C@]3(C)C[C@H]4O)OC[C@@H](O)[C@@H]2O)[C@H](O)[C@H](O)[C@H]1O[C@@H]1OC[C@H](O)[C@H](O[C@@H]2OC[C@@H](O)[C@H](O)[C@H]2O)[C@H]1O (stereo not given in full)	-14.9%[6.45 µM]	.	.
CCc1ccccc1N1C(=O)N(Cc2cccc(Cl)c2)c2ccccc2S1(=O)=O	89.1µM*	?	-39.8%
Cc1nc(-c2ccc(C)c(N3CCN(C(=O)Nc4ccc(Br)cc4)CC3)c2)no1	?	?	-37.7%
O=c1[nH]c(CN2CCOCC2)nc2sc3c(c12)CCCC3	-2.9%	.	.
COc1ccc(CCNC(=O)C(=O)NCC(c2cccnc2)N2CCN(c3ccccc3)CC2)cc1 (stereo not given)	-0.6%	12.6µM*	-63.7%
CCOC(=O)c1csc(-n2nc(-c3ccc(F)c(F)c3)c(Cc3ccc(S(N)(=O)=O)cc3)c2N)n1	-3.6%	.	.
Cc1ccc(NC(=O)c2cccc(N3CCCS3(=O)=O)c2)cc1C	-4.9%	51.9%	2.24µM*
SMILES	NTMT1 inh	HTT prom inh	HTT-AS act
CN1CCN(c2ccc3nc(-c4cc(C(C)(C)C)c(OCCCC(=O)NCCCN=[N+]=[N-])c(C(C)(C)C)c4)[nH]c3c2)CC1	0.5%	.	.
Cc1ccc(-c2ccc(CNc3nc(-c4ccccc4C(C)C)nc4ccsc34)cc2)cn1	5.3%[57.5 µM]	.	.
Cc1c(C)n(Cc2ccccc2)c2ccc(C(=O)NCCc3ccccc3Cl)cc12	12.0%	-6.4%	-11.2%
O=C1NC(=O)C(c2cn3c4c(cccc24)CCC3)C1c1c[nH]c2ccccc12 (stereo not given)	-0.7%[57.5 µM]	.	.
Cc1ncc(CCCN(C)C)cc1Nc1ncc2c(n1)-c1ccc(C(F)(F)F)cc1NC(=S)C2	31.6µM*	.	.
CCCCCCCCCCCCCCCC[N+](C)(C)Cc1ccccc1	22.4µM*	-20.7%	-27.9%
CCOc1ccc(NC(=O)c2c(Nc3ccc(OC)cc3OC)sc(C(=O)c3ccc(Cl)cc3)c2N)cc1	0.1%	-15.4%	-9.4%
Cc1cccc(-n2nnc(-c3nc(-c4cccs4)no3)c2N)c1C	4.7%	103.5%	0.355µM*
Cc1cc(Nc2cccc(Cl)c2)nc2ccc(NC(=O)c3cccnc3)cc12	?	?	-60.1%
CCCc1ccc(S(=O)(=O)N2CCC(c3nnc(-c4cccc(C)c4)o3)CC2)cc1	79.4µM*	?	-67.5%
COc1ccc(C)cc1NC(=O)NCc1cccn1Cc1ccccc1	89.1µM*	-7.1%	-8.9%
